The results in this text go back to PubChem BioAssay (Tox21).

Active and inactive are the calls of the source. A call without a number means that no potency is given here. Calls follow the shape of the dose curve; as a rule, active = well fitted activation curve with a large enough effect in the repeat runs; inconclusive = weak or mixed curves; inactive = flat fitted curve, though single readings scatter.

The assay can be described thus: Caspase-3/7 induction in CHO-K1 cells by small molecules, qHTS assay (AID 1346980). Also: nearly all actives have a fitted effect of over 15% in size. To be noted: CHO-K1 caspase-3/7 induction, Caspase-Glo luminescence, 17 h; series mostly up to 92.4 µM. The source says: National Center for Advancing Translational Sciences [NCATS]
NIH Chemical Genomics Center [NCGC]
U.S. Environmental Protection Agency [EPA]
National Institutes of Environmental Health Sciences [NIEHS]
National Toxicology Program [NTP]
Apoptosis is a process of programmed cell death and plays a central role in the development of multicellular organisms. It is a highly regulated process and induces cell death by activating caspases, which are the members of cysteine aspartic acid-specific protease (caspase) family. Caspases involved in apoptosis are classified by their mechanism of action as initiator caspases (caspase-2, -8, -9 and -10) and executioner caspases (caspase-3, -6, and -7). Inhibition of apoptosis results in number of cancers, autoimmune diseases, inflammatory diseases and viral infection. To identify small molecule compounds that induce apoptosis, a homogeneous, luminescent Caspase-Glo 3/7 assay was used. Wild type CHO-K1 cells were used to screen Tox21 libraries for identifying caspase-3/7 activity inducers.
CHO-K1 cells were dispensed at 1,500 per well in 5uL of culture medium into white solid bottom 1536-well plates (Corning Life Sciences, Corning, NY) using a Multidrop Combi (Thermo Scientific, Waltham, MA) dispenser. The assay plates were incubated at 37 C and 5% CO2 for 5hr, and then 23nL of compounds dissolved in DMSO and positive control were transferred using a Pintool station (Wako, San Diego, CA). The assay plates were incubated at 37C and 5% CO2 for 17hr. For caspase-3/7 activity read, 4uL of Caspase-Glo 3/7 reagent (Promega Corporation, Madison, WI) was added to each well of the assay plates using Flying Reagent Dispenser (FRD, Aurora Discovery, San Diego, CA) and incubated the assay plates at room temperature for 30min. The luminescence signal was quantified using a ViewLux plate reader (Perkin Elmer, Shelton, CT).
On to `Cc1ccccc1C(=O)Nc1cccc(OC(C)C)c1`, for which the Potency entry is “inactive”. Regarding `CS/C(C)=N/OC(=O)N(C)SN(C)C(=O)O/N=C(\C)SC`, the Potency entry was “inactive”. Turning to `O=[N+]([O-])c1cc(C(F)(F)F)cc([N+](=O)[O-])c1Cl`, the Potency entry was “inactive”. In the case of `Brc1ccccc1` it was “inactive”; in that of `Cc1ccccc1CCl`, “inactive”; in that of `CCOP(=O)(OCC)Oc1ccc([N+](=O)[O-])cc1`, “inactive”. For `ClCCCCBr`, the Potency entry is “inactive”.

For the compound `CCCCCCCCCCOC(=O)c1ccccc1C(=O)OCCCCCCCCCC`, the Potency entry was “inactive”. For `O=C(CCl)c1ccc(Cl)cc1Cl`, the Potency result was “inactive”. In the case of `CC(=O)NC1CCSC1=O` (stereo not given), the Potency entry is “inactive”. The value for `ClCC(Br)CBr` (stereo not given) was “inactive”; that for `CCOP(=S)(OCC)SCn1nnc2ccccc2c1=O` was “inactive”; that for `O=C1C(Cl)C(CCl)CN1c1cccc(C(F)(F)F)c1` (stereo not given) was “inactive”. Consider `COc1ccc(-c2ccccc2)cc1NNC(=O)OC(C)C`, for which the Potency result is “inactive”. The value for `O=[N+]([O-])c1ccc(F)c([N+](=O)[O-])c1` was “inactive”. In the case of `N#Cc1ccc(Cl)cc1`, the Potency entry is “inactive”. As to `NCCCNCCCN`, the Potency result is “inactive”. For `O=C=Nc1ccc(Cl)cc1`, the Potency entry is “inactive”. With `S=C=NCc1ccccc1`, the Potency entry is “inactive”. The value for `CN1C[C@H](CNC(=O)OCc2ccccc2)C[C@@H]2c3cccc4c3c(cn4C)C[C@H]21` was “inactive”; that for `C#CCOC(C(=O)OCCN(C)C)(c1ccccc1)c1ccccc1` was “inactive”. `CCOc1ccc(C(C)(C)COCc2cccc(Oc3ccccc3)c2)cc1`: the Potency result was “inactive”.

On to `CCCC(=O)Cl`, for which the Potency result was “inactive”. In the case of `CC(C)(OO)c1ccccc1`, the Potency result is “inactive”. The value for `CC(C)(C)C(O)C(Oc1ccc(Cl)cc1)n1cncn1` (stereo not given) was “inactive”; that for `O=C1NCN(c2ccccc2)C12CCN(CCCOc1ccc(F)cc1)CC2` was “inactive”. Regarding `C(=NC1CCCCC1)=NC1CCCCC1`, the Potency result was “inactive”. For `CN1[C@@H]2CC[C@H]1CC(OC(=O)c1cc(Cl)cc(Cl)c1)C2` (stereo not given in full), the Potency result is “inactive”. In the case of `COc1cc(Cl)c(OC)cc1Cl` it was “inactive”; in that of `CCc1ccc(C(=O)NN(C(=O)c2cc(C)cc(C)c2)C(C)(C)C)cc1`, “inactive”. The value for `O=C(N[C@H](c1ccccc1)[C@@H]1CN2CCC1CC2)c1c(Cl)ccc(C(F)(F)F)c1Cl` was “inactive”; that for `CN(C)c1ccc(N(C)C)cc1` was “inactive”; that for `O=Cc1ccc(Cl)cc1Cl` was “inactive”. The value for `Cc1ccc(-c2c(Cl)nc(C#N)n2S(=O)(=O)N(C)C)cc1` was “inactive”.

On to `COP(=O)(OC)O/C(=C/Cl)c1cc(Cl)c(Cl)cc1Cl`, for which the Potency result is “inactive”. Take `COCC(C)N(C(=O)CCl)c1c(C)csc1C` (stereo not given): the Potency result is “inactive”. In the case of `COc1nn(C(=O)NS(=O)(=O)c2ccccc2OC(F)(F)F)c(=O)n1C` it was “inactive”. Take `CC1CC(CC2CCC(N)C(C)C2)CCC1N` (stereo not given): the Potency entry was “inactive”. With `C=CCCl`, the Potency result is “inactive”. Consider `Clc1cc(Cl)c(Cl)c(Cl)c1`, for which the Potency result was “inactive”.
